The results in this text go back to paper PMC7862700, “An all-to-all approach to the identification of sequence-specific readers for epigenetic DNA modifications on cytosine”.

Common to all, as to experiment: DAPPL (digital affinity profiling via proximity ligation, sequencing); 10 mM Tris-HCl pH 7.5, 50 mM NaCl, 1 mM DTT, 4% glycerol, room temperature, 30 min; GST-TFs on glutathione beads, 16-mer random dsDNA library, 0.1% formaldehyde crosslink after washing; high values mean tight binding
Holding throughout (conditions): protein: recombinant; tags: N-terminal GST; dsDNA, one strand shown

The target in one assay is T1, ERF (Homo sapiens, UniProt P50548 1-548).
T1 sequence: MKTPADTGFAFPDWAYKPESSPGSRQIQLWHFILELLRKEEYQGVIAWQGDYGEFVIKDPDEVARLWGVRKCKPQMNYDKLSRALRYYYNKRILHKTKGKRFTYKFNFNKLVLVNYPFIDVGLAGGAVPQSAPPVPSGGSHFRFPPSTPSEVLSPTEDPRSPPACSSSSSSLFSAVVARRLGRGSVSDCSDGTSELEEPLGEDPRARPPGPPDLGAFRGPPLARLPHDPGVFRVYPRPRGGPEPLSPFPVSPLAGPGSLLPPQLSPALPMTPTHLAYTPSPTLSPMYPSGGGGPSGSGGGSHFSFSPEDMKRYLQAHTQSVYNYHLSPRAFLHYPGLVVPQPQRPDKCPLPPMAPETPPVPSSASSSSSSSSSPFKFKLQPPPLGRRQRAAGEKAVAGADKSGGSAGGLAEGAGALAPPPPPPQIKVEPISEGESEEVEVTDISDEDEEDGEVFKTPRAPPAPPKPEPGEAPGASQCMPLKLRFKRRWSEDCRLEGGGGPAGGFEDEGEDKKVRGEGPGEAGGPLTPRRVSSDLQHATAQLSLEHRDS
In short, it runs like this:
(§1)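 Binding signal is each hexamer's read frequency for a factor divided by its frequency in the tag-only sample. The factors were GST-fused human transcription factors from yeast, captured on glutathione beads, DNA-barcoded and pooled with that sample. Pools were incubated with 200 nmole of a random double-stranded 16-mer DNA library in Tris/NaCl/DTT/glycerol buffer at room temperature for 30 min, then washed, crosslinked with 0.1% formaldehyde, proximity-ligated with BsaI/T4 ligase (1 h, 37 °C), PCR-amplified and sequenced on an Illumina NextSeq500.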

A further assay has as its target T2, ETV3L (Homo sapiens, UniProt Q6ZN32 1-361).
T2 sequence: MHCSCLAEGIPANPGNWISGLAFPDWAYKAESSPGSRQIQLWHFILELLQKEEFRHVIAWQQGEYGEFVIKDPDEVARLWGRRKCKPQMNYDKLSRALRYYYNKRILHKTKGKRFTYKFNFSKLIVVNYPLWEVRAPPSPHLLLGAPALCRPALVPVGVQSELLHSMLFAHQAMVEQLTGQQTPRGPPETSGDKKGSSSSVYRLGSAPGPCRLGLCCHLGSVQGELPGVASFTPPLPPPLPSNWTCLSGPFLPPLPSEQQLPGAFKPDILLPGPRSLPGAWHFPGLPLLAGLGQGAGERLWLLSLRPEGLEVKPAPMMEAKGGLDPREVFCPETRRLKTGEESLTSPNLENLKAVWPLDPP
In short, it runs like this: as §1

The target of the next assay is T3, ETS2 (Homo sapiens, UniProt P15036 1-469).
T3 sequence: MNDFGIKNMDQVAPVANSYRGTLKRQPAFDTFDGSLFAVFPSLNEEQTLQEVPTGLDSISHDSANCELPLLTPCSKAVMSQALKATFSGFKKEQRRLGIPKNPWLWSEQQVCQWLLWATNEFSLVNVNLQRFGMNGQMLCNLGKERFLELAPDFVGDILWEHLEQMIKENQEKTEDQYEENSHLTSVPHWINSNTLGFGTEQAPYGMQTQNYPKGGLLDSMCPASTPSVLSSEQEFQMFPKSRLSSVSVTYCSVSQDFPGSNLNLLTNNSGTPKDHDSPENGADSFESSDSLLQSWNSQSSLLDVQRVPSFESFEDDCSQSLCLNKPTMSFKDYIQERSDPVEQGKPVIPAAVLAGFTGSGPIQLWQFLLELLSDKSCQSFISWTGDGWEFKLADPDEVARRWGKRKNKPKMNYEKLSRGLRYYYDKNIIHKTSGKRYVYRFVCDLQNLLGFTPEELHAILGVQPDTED
In short, it runs like this: as §1

Another assay has as its target T4, SPDEF (Homo sapiens, UniProt O95238 1-335).
T4 sequence: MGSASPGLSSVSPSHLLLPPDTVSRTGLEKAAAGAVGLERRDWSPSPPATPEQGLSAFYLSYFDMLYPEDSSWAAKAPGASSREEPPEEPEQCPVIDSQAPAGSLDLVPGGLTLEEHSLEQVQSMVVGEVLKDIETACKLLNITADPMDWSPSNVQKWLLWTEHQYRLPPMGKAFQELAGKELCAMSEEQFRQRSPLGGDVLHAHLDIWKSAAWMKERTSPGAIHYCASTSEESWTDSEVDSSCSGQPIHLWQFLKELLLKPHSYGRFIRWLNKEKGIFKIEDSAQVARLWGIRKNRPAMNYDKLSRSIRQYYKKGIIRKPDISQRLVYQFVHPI
In short, it runs like this: as §1

For a further assay, the target named is T5, ETV7 (Homo sapiens, UniProt Q9Y603 1-341).
T5 sequence: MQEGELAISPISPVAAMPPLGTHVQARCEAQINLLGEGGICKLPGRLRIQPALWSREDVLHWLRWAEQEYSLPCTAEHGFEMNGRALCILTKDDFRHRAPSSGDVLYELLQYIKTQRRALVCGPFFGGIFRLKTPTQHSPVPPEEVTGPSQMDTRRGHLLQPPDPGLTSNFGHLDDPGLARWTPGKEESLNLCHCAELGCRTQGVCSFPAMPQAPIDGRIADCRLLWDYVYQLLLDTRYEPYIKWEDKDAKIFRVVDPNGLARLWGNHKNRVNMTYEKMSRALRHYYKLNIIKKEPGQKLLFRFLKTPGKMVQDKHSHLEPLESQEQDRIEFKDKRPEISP
Put shortly: as §1

The target of a further assay is T6, ELF5 (Homo sapiens, UniProt Q9UKW6-2 1-255).
T6 sequence: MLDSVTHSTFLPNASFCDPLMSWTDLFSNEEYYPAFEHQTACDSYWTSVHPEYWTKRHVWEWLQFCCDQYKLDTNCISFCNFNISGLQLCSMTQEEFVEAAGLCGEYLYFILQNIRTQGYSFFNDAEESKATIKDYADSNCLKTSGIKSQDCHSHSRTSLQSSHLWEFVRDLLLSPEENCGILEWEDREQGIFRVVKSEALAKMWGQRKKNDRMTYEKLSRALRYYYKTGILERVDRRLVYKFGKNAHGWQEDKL
In short, it runs like this: as §1

Another assay has as its target T7, ETV3 (Homo sapiens, UniProt P41162-2 1-143).
T7 sequence: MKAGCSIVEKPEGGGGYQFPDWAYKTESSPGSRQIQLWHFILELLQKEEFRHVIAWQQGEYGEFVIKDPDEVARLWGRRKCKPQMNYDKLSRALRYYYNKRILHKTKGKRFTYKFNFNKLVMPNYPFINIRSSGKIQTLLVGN
Put shortly:
as §1

The target of a further assay is ETV6 (Homo sapiens, UniProt P41212 1-452). In short, it runs like this: as §1
ETV6, sequence (P41212 whole entry): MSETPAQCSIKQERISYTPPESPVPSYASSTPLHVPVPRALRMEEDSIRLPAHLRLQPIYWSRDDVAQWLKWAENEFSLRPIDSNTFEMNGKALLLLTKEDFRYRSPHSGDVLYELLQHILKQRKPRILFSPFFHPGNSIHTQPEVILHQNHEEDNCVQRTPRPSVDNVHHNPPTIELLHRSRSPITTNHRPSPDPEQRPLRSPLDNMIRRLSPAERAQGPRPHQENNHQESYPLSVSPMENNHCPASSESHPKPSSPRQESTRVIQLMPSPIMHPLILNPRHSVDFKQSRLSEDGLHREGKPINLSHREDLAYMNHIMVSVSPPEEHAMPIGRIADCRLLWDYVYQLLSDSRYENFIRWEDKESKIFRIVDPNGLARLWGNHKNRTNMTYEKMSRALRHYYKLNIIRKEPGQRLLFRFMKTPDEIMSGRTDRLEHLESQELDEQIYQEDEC

For the sequence CCATTG, the binding signal in the assay with ERF was 1.07 fold enrichment (6-mer frequency, TF over GST control); in the assay with ETV3L it was 1.22 fold enrichment (6-mer frequency, TF over GST control); with ETS2 it was 1.14 fold enrichment (6-mer frequency, TF over GST control); in the assay with SPDEF it was 1.02 fold enrichment (6-mer frequency, TF over GST control); with ETV7, 1.24 fold enrichment (6-mer frequency, TF over GST control); with ELF5, 1.19 fold enrichment (6-mer frequency, TF over GST control). The binding signal in the assay with ETV3 is 1.19 fold enrichment (6-mer frequency, TF over GST control); in the assay with ETV6, 1.12 fold enrichment (6-mer frequency, TF over GST control).
On to CAAACC, for which the binding signal was 1.06 fold enrichment (6-mer frequency, TF over GST control) with ERF; 1.18 fold enrichment (6-mer frequency, TF over GST control) in the assay with ETV3L; 1.09 fold enrichment (6-mer frequency, TF over GST control) with ETS2; 1.11 fold enrichment (6-mer frequency, TF over GST control) with SPDEF; 1.02 fold enrichment (6-mer frequency, TF over GST control) with ETV7; 1.02 fold enrichment (6-mer frequency, TF over GST control) in the assay with ELF5. For the same sequence, the binding signal with ETV3 is 1.11 fold enrichment (6-mer frequency, TF over GST control); in the assay with ETV6, 1.1 fold enrichment (6-mer frequency, TF over GST control).
CAACAT: the binding signal with ERF is 1.23 fold enrichment (6-mer frequency, TF over GST control); in the assay with ETV3L, 1.2 fold enrichment (6-mer frequency, TF over GST control); in the assay with ETS2, 1.17 fold enrichment (6-mer frequency, TF over GST control); with SPDEF, 1.17 fold enrichment (6-mer frequency, TF over GST control); with ETV7 it was 1.08 fold enrichment (6-mer frequency, TF over GST control); in the assay with ELF5 it was 1.16 fold enrichment (6-mer frequency, TF over GST control). Also, the binding signal in the assay with ETV3 is 1.22 fold enrichment (6-mer frequency, TF over GST control); with ETV6, 1.09 fold enrichment (6-mer frequency, TF over GST control).
Take TGTCCA: the binding signal was 1.09 fold enrichment (6-mer frequency, TF over GST control) with ERF; 1.2 fold enrichment (6-mer frequency, TF over GST control) in the assay with ETV3L; 1.14 fold enrichment (6-mer frequency, TF over GST control) in the assay with ETS2; 1.13 fold enrichment (6-mer frequency, TF over GST control) in the assay with SPDEF; 1.18 fold enrichment (6-mer frequency, TF over GST control) with ETV7; 1.05 fold enrichment (6-mer frequency, TF over GST control) with ELF5. The binding signal in the assay with ETV3 is 1.13 fold enrichment (6-mer frequency, TF over GST control); with ETV6, 1.12 fold enrichment (6-mer frequency, TF over GST control).
Turning to AATATT, the binding signal in the assay with ERF was 1.22 fold enrichment (6-mer frequency, TF over GST control); with ETV3L, 1.36 fold enrichment (6-mer frequency, TF over GST control); in the assay with ETS2, 1.34 fold enrichment (6-mer frequency, TF over GST control); with SPDEF, 1.25 fold enrichment (6-mer frequency, TF over GST control); with ETV7 it was 1.43 fold enrichment (6-mer frequency, TF over GST control); in the assay with ELF5, 1.38 fold enrichment (6-mer frequency, TF over GST control). Further, the binding signal with ETV3 was 1.37 fold enrichment (6-mer frequency, TF over GST control); with ETV6 it was 1.46 fold enrichment (6-mer frequency, TF over GST control).
With GCCTTT, the binding signal was 1.29 fold enrichment (6-mer frequency, TF over GST control) with ERF; 1.27 fold enrichment (6-mer frequency, TF over GST control) with ETV3L; 1.14 fold enrichment (6-mer frequency, TF over GST control) in the assay with ETS2; 1.15 fold enrichment (6-mer frequency, TF over GST control) in the assay with SPDEF; 1.18 fold enrichment (6-mer frequency, TF over GST control) in the assay with ETV7; 1.3 fold enrichment (6-mer frequency, TF over GST control) with ELF5. Besides, the binding signal in the assay with ETV3 was 1.33 fold enrichment (6-mer frequency, TF over GST control); with ETV6 it was 1.38 fold enrichment (6-mer frequency, TF over GST control).
For TGTCCG, the binding signal with ERF was 1.31 fold enrichment (6-mer frequency, TF over GST control); in the assay with ETV3L, 1.4 fold enrichment (6-mer frequency, TF over GST control); with ETS2, 1.52 fold enrichment (6-mer frequency, TF over GST control); with SPDEF, 1.8 fold enrichment (6-mer frequency, TF over GST control); with ETV7 it was 1.51 fold enrichment (6-mer frequency, TF over GST control); with ELF5, 1.62 fold enrichment (6-mer frequency, TF over GST control). Further, the binding signal was 1.6 fold enrichment (6-mer frequency, TF over GST control) in the assay with ETV3 and 1.55 fold enrichment (6-mer frequency, TF over GST control) with ETV6.
As to AAAGAA, the binding signal is 1.27 fold enrichment (6-mer frequency, TF over GST control) with ERF; 1.19 fold enrichment (6-mer frequency, TF over GST control) with ETV3L; 1.26 fold enrichment (6-mer frequency, TF over GST control) with ETS2; 1.18 fold enrichment (6-mer frequency, TF over GST control) in the assay with SPDEF; 1.36 fold enrichment (6-mer frequency, TF over GST control) with ETV7; 1.23 fold enrichment (6-mer frequency, TF over GST control) in the assay with ELF5. Besides, the binding signal with ETV3 is 1.2 fold enrichment (6-mer frequency, TF over GST control); in the assay with ETV6, 1.3 fold enrichment (6-mer frequency, TF over GST control).
For CTGGAC, the binding signal with ERF was 1.03 fold enrichment (6-mer frequency, TF over GST control); in the assay with ETV3L it was 1.22 fold enrichment (6-mer frequency, TF over GST control); in the assay with ETS2, 1.07 fold enrichment (6-mer frequency, TF over GST control); with SPDEF, 1.12 fold enrichment (6-mer frequency, TF over GST control); with ETV7, 1.09 fold enrichment (6-mer frequency, TF over GST control); with ELF5, 1.16 fold enrichment (6-mer frequency, TF over GST control). The binding signal with ETV3 was 1.06 fold enrichment (6-mer frequency, TF over GST control); with ETV6, 1.09 fold enrichment (6-mer frequency, TF over GST control).
